Each sequence was assayed against FBXL3 (assay: pooled miR-30 sensor sort-seq; sequence = guide strand). Settings: shRNA.
With TTAATTATAATACATTTGCTTG the sensor-assay potency score (higher = more potent) was -1.08.
With TACTCTTCTGAATAGTATGGAA the sensor-assay potency score (higher = more potent) was -0.502.
TAACTCTTCATCAAGTGGCCGT gave a sensor-assay potency score (higher = more potent) of -0.249.
For TTCCTTGCTGCTGTCCACCTTG, the sensor-assay potency score (higher = more potent) was -0.442.
With TATCACAAGCTGCTTCAGCTGA the sensor-assay potency score (higher = more potent) was -0.251.
With TTTAATAATCTGTTTGATCAGC the sensor-assay potency score (higher = more potent) was -0.685.
TACATCACTAAGTTCACTTTGG gave a sensor-assay potency score (higher = more potent) of 0.0732.
With TTGCTTGAAATTAAGGTGCTAT the sensor-assay potency score (higher = more potent) was 0.353.
Sequence TACTGGAGTATCATCTATCTTA has a sensor-assay potency score (higher = more potent) of -0.0234.
TACTTGGAGAATAATGTCCTGA gave a sensor-assay potency score (higher = more potent) of 0.112.

What follows are sequences tested against FBXO25 in the same assay as above. Settings: shRNA.
Work on TCACTAAGCATATACAACGTGG yielded a sensor-assay potency score (higher = more potent) of -0.518.
Work on TTCACTTGCTTAGTCATCTGAA yielded a sensor-assay potency score (higher = more potent) of 0.836.
Sequence TTGACCACATAATTGAACCTTC has a sensor-assay potency score (higher = more potent) of 0.213.
Work on ATATCTTGAATTGCACTTGAGA yielded a sensor-assay potency score (higher = more potent) of -0.85.
TTCACTAAGCATATACAACGTG gave a sensor-assay potency score (higher = more potent) of -0.104.
With TATTGAATATTTCTCCATCTTC the sensor-assay potency score (higher = more potent) was -0.493.
Work on TAATCCAACTCCATCCAGGAGA yielded a sensor-assay potency score (higher = more potent) of -0.761.
TGTGTCTCCGTACTGCTCCTTC showed a sensor-assay potency score (higher = more potent) of -0.185.
Work on TAGGTCTTGCAGAAGATCTTTG yielded a sensor-assay potency score (higher = more potent) of -0.731.
TTTTTTTCGATGCATATTCATG was tested, and the sensor-assay potency score (higher = more potent) was -0.983.
TCTGTCTTAATCCAACTCCATC showed a sensor-assay potency score (higher = more potent) of -1.72.
For TCTTAATCCAACTCCATCCAGG, the sensor-assay potency score (higher = more potent) was -0.487.

Each sequence was assayed against FBXO27 in the same assay as above. Settings: shRNA.
TTTTTTAACGTAGACTTTCAGC gave a sensor-assay potency score (higher = more potent) of -0.574.
Work on TCTGGTAGTTTCTAGAACCTGA yielded a sensor-assay potency score (higher = more potent) of 0.603.
For TTACAGGTCCTTGAGGATCAGG, the sensor-assay potency score (higher = more potent) was -1.43.
Sequence TTATCTAGAACAGTCTGGTTGG has a sensor-assay potency score (higher = more potent) of 0.434.
With TGATATATTATTCTTACTGTTT the sensor-assay potency score (higher = more potent) was -0.893.
In the case of AATTTATCTAGAACAGTCTGGT, the sensor-assay potency score (higher = more potent) is reported as 0.248.
Sequence TGTTGCACCATCCACTTTCGGA has a sensor-assay potency score (higher = more potent) of -0.815.
TTTAACGTAGACTTTCAGCTGC was tested, and the sensor-assay potency score (higher = more potent) was 0.647.
In the case of TTGATGTTGGAGAACACGTGGG, the sensor-assay potency score (higher = more potent) is reported as -0.501.
With TTTTCCTCCACCACCCAGCCGT the sensor-assay potency score (higher = more potent) was -0.662.
Work on TTTTTTTTTAACGTAGACTTTC yielded a sensor-assay potency score (higher = more potent) of -0.903.
Sequence TTTATCTAGAACAGTCTGGTTG has a sensor-assay potency score (higher = more potent) of 0.00929.

The sequences below were run against FBXO43 in the same assay as above. Settings: shRNA.
TTTGACTGCATGAAGTCACTTC was tested, and the sensor-assay potency score (higher = more potent) was 0.521.
TTGAACAACAATTTCACGCCAA showed a sensor-assay potency score (higher = more potent) of 0.6.
In the case of TTCATGTCCACTATTTTCCTGT, the sensor-assay potency score (higher = more potent) is reported as 0.372.
TTGCTTTTCATGAACAGCTCAT was tested, and the sensor-assay potency score (higher = more potent) was -0.219.
With TAATTCTGTTAAGATGTCCAGT the sensor-assay potency score (higher = more potent) was -0.342.
Sequence TTATCTATATTATCAAAGCTAC has a sensor-assay potency score (higher = more potent) of -0.969.
Further: reference of the scale not given here.
